Screens: PubChem BioAssay, several laboratories
Shown are actives, neighbours in structure and some others; about 2.5% of the full set was active somewhere.
DYRK1A inh: inhibitors of rat Dyrk1A kinase; ADP-Glo luminescence, NFATc1 peptide; hit rate 0.43% among 310,000; inhibition, % at 12.5 µM; Q63470; in the data active means inhibition above about 50%
aDG glyco act: increases alpha dystroglycan glycosylation; Pro5-aDG cells, alpha-DG glycosylation AlphaScreen (IIH6); 0% Pro5, 100% B10-LARGE cell signal; activation, % at 10 µM; hit rate 0.22% among 360,000; AID 624168;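 active means activation of at least 8% versus controls, or a plate z-score of at least 8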;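 further: Pro5 are CHO cells carrying HIG-tagged alpha-DG that lacks glycosylation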
NPR1 activator: GC-A (human) enzyme activation; activation, % at 10 µM; AID 1671463; HEK293 GC-A cells, cGMP TR-FRET, EC30 ANP; 0% at EC30 ANP, 100% saturating ANP; hit rate 0.14% among 370,000; P16066; in the data active means activation above about 40%
Target sequence (P16066 whole entry, looked up): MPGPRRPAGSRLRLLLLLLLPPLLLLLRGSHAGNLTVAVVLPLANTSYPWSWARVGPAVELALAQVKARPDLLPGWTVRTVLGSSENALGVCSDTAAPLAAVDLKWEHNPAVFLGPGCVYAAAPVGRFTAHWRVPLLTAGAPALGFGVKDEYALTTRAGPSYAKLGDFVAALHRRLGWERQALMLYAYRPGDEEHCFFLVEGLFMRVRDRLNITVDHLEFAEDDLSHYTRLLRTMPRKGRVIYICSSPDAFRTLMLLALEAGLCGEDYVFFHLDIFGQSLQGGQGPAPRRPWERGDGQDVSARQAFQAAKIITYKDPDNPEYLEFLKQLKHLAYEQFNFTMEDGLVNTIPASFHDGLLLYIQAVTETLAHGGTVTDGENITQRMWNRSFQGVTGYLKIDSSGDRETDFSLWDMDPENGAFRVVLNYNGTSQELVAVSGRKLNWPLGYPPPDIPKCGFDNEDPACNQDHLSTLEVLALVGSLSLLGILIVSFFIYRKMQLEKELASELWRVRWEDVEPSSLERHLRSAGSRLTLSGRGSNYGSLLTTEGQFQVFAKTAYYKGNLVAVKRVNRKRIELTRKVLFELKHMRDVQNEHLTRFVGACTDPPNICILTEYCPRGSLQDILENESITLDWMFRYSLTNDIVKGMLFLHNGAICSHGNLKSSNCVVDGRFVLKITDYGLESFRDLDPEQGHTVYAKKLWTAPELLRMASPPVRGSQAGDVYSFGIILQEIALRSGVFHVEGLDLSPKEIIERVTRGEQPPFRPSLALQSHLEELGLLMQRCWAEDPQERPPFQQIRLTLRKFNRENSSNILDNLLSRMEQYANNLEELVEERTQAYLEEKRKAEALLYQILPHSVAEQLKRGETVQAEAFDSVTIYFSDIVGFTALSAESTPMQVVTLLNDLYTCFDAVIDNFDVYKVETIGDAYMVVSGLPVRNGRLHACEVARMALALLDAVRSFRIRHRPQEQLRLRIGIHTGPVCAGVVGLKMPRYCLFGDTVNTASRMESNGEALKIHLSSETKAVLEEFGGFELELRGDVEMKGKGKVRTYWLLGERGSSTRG
HSF1 activator: increases HSF-1 driven luciferase reporter signal. activation, % at 9 µM. NIH3T3-HGL HSF-1 luciferase reporter, MG132, 8 h; 100% = twice DMSO control signal. AID 504408. hit rate 1.7% among 300,000;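 active means mean replicate activation of at least 50% with a set share of replicates each reaching 50%; inconclusive means only one of those two conditions met; inactive means mean below 50% and too few replicates reaching it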
HSF1 inh: HSF1 inhibition | NIH3T3-HGL HSE-luciferase, MG132-induced, luminescence 8 h; hits give low values | activity change, negative = inhibition, % at 7.5 µM (by protocol) | hit rate 0.77% among 300,000;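 active means more than half of replicate wells show activity change below -50%, luminescence cut by over half; inconclusive means some wells, but at most half, below -50%; inactive means no replicate well below -50%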;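 further: luciferase reports HSF-1 transcriptional activity via heat shock element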
NPR2 activator: GC-B (human) receptor activation | P20594 | HEK293-GC-B cells, CNP EC30, cGMP TR-FRET; 0% at EC30 CNP, 100% saturating CNP | activation, % at 10 µM | hit rate 0.11% among 370,000 | AID 1920062;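 active means activation at 10 µM reaching about 35% in either raw or pattern-adjusted values, limit read from the data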
Each line names hits and unclear results; the compound was inactive in the other large screens.

O=C1NC(=O)[C@]2(Cc3ccccc3N3CCN(c4ccccc4)CC32)C(=O)N1Cc1ccccc1 (stereo not given in full)	HSF1 activator 65
Cc1ccc(-n2nc(C)c3c2NC(=O)CSC3c2ccc3c(c2)OCO3)cc1 (stereo not given)	HSF1 inh -63
O=C(Cc1ccccc1)Oc1ccc(N2C(=O)CCC2=O)cc1	none
COc1ccc(C2SCC(=O)Nc3c2c(C)nn3-c2ccccc2)cc1 (stereo not given)	none
Nc1ncnc2c1ccn2[C@@H]1O[C@H](CO)[C@@H](O)[C@H]1O	HSF1 inh -79
O=c1[nH]c(O)c(C=Nc2ccccc2[N+](=O)[O-])c(=O)[nH]1	none (no result: DYRK1A inh, aDG glyco act, NPR1 activator, NPR2 activator)
C[C@H]1CCCC(=O)CCC/C=C/c2cc(O)cc(O)c2C(=O)O1	none
C=CCn1c(O)c(C(CC)=NCc2ccco2)c(=O)[nH]c1=O	HSF1 activator 66
Cn1c2ccccc2c2cnn(CC(=O)N3CCC4(CC3)OCCO4)c(=O)c21	HSF1 inh -56 (no result: DYRK1A inh, aDG glyco act, NPR1 activator, NPR2 activator)
CCCCn1c(NS(=O)(=O)c2ccc(C)cc2)c(C(=O)OCC)c2nc3ccccc3nc21	none
O=C(c1ccc(Cl)cc1)C1CCCN(C2CCSCC2)C1 (stereo not given)	none
CCNC(=O)NNC(=O)C1CC(c2cccnc2)=NO1 (stereo not given)	none
CC1(C)CN=C(Nc2nc3ccccc3s2)S1	HSF1 activator 54
CCOP(=S)(OCC)Oc1cc(C)nc(C(C)C)n1	NPR2 activator 74 (no result: HSF1 activator, HSF1 inh)
O=[N+]([O-])c1ccc(N2CCCC2)c2ccncc12	HSF1 inh -60
O=[N+]([O-])c1ccc(N2CCNCC2)c2ncccc12	none (no result: DYRK1A inh, aDG glyco act, NPR1 activator, NPR2 activator)
Cc1nn(CC(C)C)c(Cl)c1C(=O)NC1CCCC1	none (no result: DYRK1A inh, HSF1 activator, HSF1 inh)
COc1cc(C(c2c(C)[nH]n(-c3ccccc3)c2=O)c2c(C)[nH]n(-c3ccccc3)c2=O)cc(OC)c1OC	HSF1 activator 55
CCOP(=S)(OCC)Oc1cc(C)oc(=O)c1	none
Nc1ccccc1C(=O)OCC(=O)Nc1ccc(Br)cc1F	none
COc1cc(C2NCc3ccccc3-n3cccc32)ccc1O (stereo not given)	HSF1 activator 54
CC1(C)CN=C(NCc2ccccc2)S1	none
COc1ccccc1N1CCN(Cc2cccc(OC)c2O)CC1	HSF1 activator 88 (no result: DYRK1A inh)
CN(C)c1ccc(/C=C2/C(=N\O)C3CCN2CC3)cc1	none (no result: DYRK1A inh)
CN[C@@H]1C[C@@H](c2ccc(Cl)c(Cl)c2)c2ccccc21	none (no result: DYRK1A inh, aDG glyco act, NPR1 activator, NPR2 activator)
CN1CCN(c2ccc([N+](=O)[O-])c3cccnc23)CC1	HSF1 inh -57
CCN(CC)c1ccc(/C=C/[N+](=O)[O-])cc1	HSF1 activator inconclusive
C[C@@H]1CN([C@H](C)CO)C(=O)CCCn2nncc2CO[C@H]1CN(C)C(=O)Oc1ccc2ccccc2c1	none (no result: DYRK1A inh, HSF1 activator, HSF1 inh)
CN(C)CCc1nc2ccccc2c(=O)n1-c1ccccc1	HSF1 activator 81 (no result: DYRK1A inh, aDG glyco act, NPR1 activator, NPR2 activator)
C=CCn1c(O)c(C(C)=NCc2ccco2)c(=O)[nH]c1=O	none (no result: DYRK1A inh)
CCOP(=O)(OCC)C(NC(=O)c1ccccc1Cl)=C(Cl)Cl	none
COc1ccc(N2C(=O)NC(=O)/C(=C/c3ccc([N+](=O)[O-])s3)C2=O)cc1	HSF1 activator 64 (no result: DYRK1A inh)
COc1cc(/C=C/[N+](=O)[O-])ccc1O	HSF1 activator 274
CCN(CC)P(=O)(NC(=O)c1cccn1C)N(CC)CC	HSF1 inh -84
CCOc1cc2c(cc1OCC)-n1cccc1C(c1cccc(OCC)c1O)NC2 (stereo not given)	HSF1 activator 51
CCCCn1c(O)c(C(C)=Nc2ccc(C(=O)O)cc2)c(=O)[nH]c1=O	none
O=C1NC(=O)C(CCc2ccncc2)(CCc2ccncc2)C(=O)N1Cc1ccccc1	HSF1 inh -71
COc1cc(O)cc2c1C(=O)OC(C)CCCC(=O)CCC/C=C\2 (stereo not given)	HSF1 activator 107
O=C1CC(N2CC=C(c3ccc(F)cc3)CC2)C(=O)N1c1ccc(F)cc1 (stereo not given)	HSF1 inh -71
COc1ccc(N2C(=O)NC(=O)/C(=C\c3ccc([N+](=O)[O-])s3)C2=O)cc1	none
COc1ccc(-c2cc(=Nc3ccccc3)c3cc(C)ccc3o2)cc1	HSF1 activator 66
CN=C(SCC(=O)c1cccc(Cl)c1)c1c(O)n(C)c(=O)n(C)c1=O	none
COc1ccccc1N1CCN(Cc2ccccc2Cl)CC1	none
O=C(CCl)Nc1nccs1	none
N#CCCn1cc(C(=O)Nc2ccc([N+](=O)[O-])cc2)c(-c2ccccc2)n1	HSF1 inh -71
COc1ccc(-c2nc3ccccc3c(=O)n2-c2cccnc2)cc1	HSF1 inh -69
COC(=O)C(O)(c1c(C)[nH]n(-c2ccccc2)c1=O)C(F)(F)F (stereo not given)	none
N#CCC[C@H]1CC[C@]2(CCCN(Cc3ccccn3)C2)O1	none (no result: DYRK1A inh, aDG glyco act, HSF1 activator, HSF1 inh)
CCn1nc(-c2cccs2)nc2c(=O)n(C)c(=O)nc1-2	DYRK1A inh 63 (no result: NPR1 activator, HSF1 activator, HSF1 inh, NPR2 activator)
CCOC(=O)c1ccc(N=C(C)c2c(O)[nH]c(=O)[nH]c2=O)cc1	HSF1 inh -63
O=C(Cc1ccccc1)Oc1ccccc1N1C(=O)CCC1=O	HSF1 inh -62
COC1C(C)OC(OC2CC(C)(O)Cc3cc4c(c(O)c32)C(=O)c2c(O)cc3c(c2C4=O)OC2OC3(C)C(O)C(N(C)C)C2O)C(OC)C1(C)OC (stereo not given)	HSF1 activator 71, HSF1 inh 71
CC(=O)OC(C)(C)/C=C/C(=O)C(C)(O)C1[C@H](O)C[C@@]2(C)C3CC=C4C(CC[C@@H](O)C4(C)C)[C@]3(CO)C(=O)C[C@]12C (stereo not given in full)	HSF1 inh -52
CCN1C(=O)NC(=O)/C(=C/c2cc(C)n(-c3sc(C)c(C)c3C#N)c2C)C1=O	HSF1 inh -56
CN1CC(C(=O)c2ccc(F)cc2)C(c2c(F)cccc2Cl)C1 (stereo not given)	HSF1 activator 82
COc1cc2c(cc1OC)[C@H]1C(=O)c3ccc4c(c3O[C@H]1CO2)C[C@@H](C(C)(C)O)O4	NPR1 activator 56 (no result: HSF1 activator, HSF1 inh)
O=NN(CCF)C(=O)NC1CCC(=O)NC1=O (stereo not given)	none (no result: DYRK1A inh, HSF1 activator, HSF1 inh)
COc1c(O)cc2c(c1OC)-c1ccc(OC)c(=O)cc1C(NC(C)=O)CC2 (stereo not given)	none (no result: HSF1 activator, HSF1 inh)
CCC1(c2ccc(C)cc2)C(=O)NC(=S)NC1=O	none (no result: DYRK1A inh, HSF1 activator, HSF1 inh)
CCOP(=O)(C(NC(=O)c1ccccc1Cl)=C(Cl)Cl)c1ccccc1 (stereo not given)	HSF1 activator 90
COc1ccc(NS(=O)(=O)c2ccc(OCC(=O)N3CCN(C)CC3)cc2)cc1Cl	none
CCCCn1c(NC(=O)c2ccco2)c(C(=O)OCC)c2nc3ccccc3nc21	HSF1 activator 71
